Compound activity (PubChem)
Compounds with a hit are over-represented: about 22% of the library has one in this group of screens.
CYP2C19 inh: inhibitors of human CYP2C19 | P33261 | CYP2C19 Supersomes, luciferin-H EGE luminescence, 30 min | inhibition, % at 5 µM | 96,000 tested, 21% active | AID 778;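 active means CYP2C19 inhibition above a set limit at 5 µM in the primary screen, cut at about 50% in these data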
Target sequence (P33261 whole entry, looked up): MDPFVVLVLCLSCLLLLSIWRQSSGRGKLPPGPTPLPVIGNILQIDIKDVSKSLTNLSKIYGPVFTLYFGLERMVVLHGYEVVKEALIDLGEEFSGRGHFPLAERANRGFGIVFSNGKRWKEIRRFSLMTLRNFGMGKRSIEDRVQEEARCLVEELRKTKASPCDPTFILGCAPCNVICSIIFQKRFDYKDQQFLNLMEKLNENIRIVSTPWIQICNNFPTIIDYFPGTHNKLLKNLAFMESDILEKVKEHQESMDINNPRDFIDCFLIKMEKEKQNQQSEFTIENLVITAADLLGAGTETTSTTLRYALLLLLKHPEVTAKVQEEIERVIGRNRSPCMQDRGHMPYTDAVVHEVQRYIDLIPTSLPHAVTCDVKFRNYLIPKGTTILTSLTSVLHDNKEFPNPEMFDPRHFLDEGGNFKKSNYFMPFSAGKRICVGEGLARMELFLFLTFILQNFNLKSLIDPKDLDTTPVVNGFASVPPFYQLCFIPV
CYP2C9 inh: inhibitors of human CYP2C9; P11712; AID 777; inhibition, % at 5 µM; CYP2C9 Supersomes, luciferin-H conversion, luminescence; 96,000 tested, 20% active;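 active means blocking of liver enzyme CYP2C9 beyond about 50% at 5 µM, limit read from the data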
CYP2C9 act: CYP2C9 (human) activation; activation factor at 5 µM; 96,000 tested, 1.4% active; AID 1024; P11712; recombinant CYP2C9, luciferin-H conversion, luminescence; stronger effect = higher value; factor 1 = untreated enzyme, 0 = blocked;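 active means activation factor of 2 or more for CYP2C9 at a 5 µM dose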
Measles CPE: protection of cells from measles virus. Measles virus-infected cells, CPE protection, absorbance. protection (pct of control), % at 4 µM. 140,000 tested, 1.5% active. AID 841; in the data active means protection mostly above about 24%, no sharp cut-off; inactive means mostly below about 26%
CYP2C19 act: activators of human cytochrome P450 2C19; P33261; recombinant CYP2C19, luciferin-H EGE luminescence; stronger effect = higher value; 0 = fully inhibited enzyme, 1 = untreated enzyme; activation factor at 5 µM; 96,000 tested, under 10 active;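 active means activation factor of at least 2 at 5 µM in the primary screen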
Of the large screens only hits and unclear results are named; the others gave an inactive call.

CC(C)NC(=O)CN(C)S(=O)(=O)c1ccc(F)cc1	none (no result: Measles CPE)
CC(=O)c1sc(NC(=O)c2cc3c(C)nn(-c4ccccc4)c3s2)nc1C	none
O=C1c2ccccc2C(=O)N1CCCCSc1nnc2c(Cl)cc(Cl)cn12	none
COc1ccc(C)cc1NC(=O)C(=O)NCc1ccncc1	CYP2C9 inh 77.9
Cc1ccccc1NC(=O)c1ccc(-n2cncn2)nc1	CYP2C19 inh 99, CYP2C9 inh 85
c1ccc(C(c2c[nH]c3ccccc23)c2c[nH]c3ccccc23)nc1	CYP2C19 inh 54, CYP2C9 inh 95
N#CCCn1nc(-c2ccccc2)cc1Nc1ccccc1NC(=O)c1cccs1	CYP2C19 inh 97, CYP2C9 inh 96
CC(C)(C)c1ccc(OCCC(=O)NC2=NCCS2)cc1	none
COc1cc(COCC(O)CN2CCOCC2)cc(OC)c1OC (centres undefined)	Measles CPE 32.1
O=C(COC(=O)c1cccnc1)Nc1cccc(Cl)c1	CYP2C19 inh 85.7, CYP2C9 inh 69.1
Cc1ccc(S(=O)(=O)N(C)c2ccc(C(=O)N3CCC(C(N)=O)CC3)cc2)cc1	none
CCOCCCNC(=O)Cc1ccc(Br)cc1	none (no result: CYP2C19 inh, CYP2C9 inh, CYP2C9 act, CYP2C19 act)
CS(=O)(=O)Nc1ccccc1C(=O)O	Measles CPE 51
COc1ccc2c(c1)Sc1ccccc1N2CCN(C)C	CYP2C19 inh 57
COc1ccc(C(c2nnnn2Cc2ccccc2)N2CCN(c3ccccc3)CC2)cc1 (centres undefined)	CYP2C19 inh 91, CYP2C9 inh 86
Cc1cc(Cl)ccc1N1C(=O)CC(NNC(=O)c2cccnc2)C1=O (centres undefined)	none (no result: CYP2C19 inh, CYP2C9 inh, CYP2C9 act, CYP2C19 act)
COc1ccc(OCc2nnc(SCC(=O)N3CCCc4ccccc43)n2-c2ccc(C)cc2)cc1	CYP2C19 inh 62, CYP2C9 inh 87
O=C(Cn1ncc2c(=O)oc3ccccc3c21)NCCC1=CCCCC1	CYP2C19 inh 59
Cc1nc(NC(=O)CC(C)C)sc1-c1csc(Nc2ccc(Cl)cc2Cl)n1	none
COc1ccc(CCNC(=O)C2CCN(S(C)(=O)=O)CC2)cc1	none
CN(CC(=O)NCc1cccc(F)c1)C(=O)c1ccco1	none
O=C(O)c1ccc2c(c1)ncn2C1CCCCC1	none
COc1ccc(S(=O)(=O)N2CCN(CC(=O)Nc3ccc(F)c(F)c3)CC2)cc1	CYP2C19 inh 70, CYP2C9 act 2.2
Fc1cccc(Cn2ccc(-c3ccc4c(c3)OCO4)n2)c1	CYP2C19 inh 95, CYP2C9 inh 86
Cn1c(SCc2ccon2)nc2ccccc2c1=O	none
CN(C(=O)COc1ccccc1C(=O)NCCOc1ccccc1)c1ccccc1	none (no result: CYP2C19 inh, CYP2C9 inh, CYP2C9 act, CYP2C19 act)
Cn1nc(C(=O)N2CCOCC2)c([N+](=O)[O-])c1C(=O)N1CCOCC1	none (no result: CYP2C19 inh, CYP2C9 inh, CYP2C9 act, CYP2C19 act)
COc1ccc(OC)c(/C=N/NC(=O)c2ccc(Cn3cc([N+](=O)[O-])cn3)o2)c1	none (no result: CYP2C19 inh, CYP2C9 inh, CYP2C9 act, CYP2C19 act)
Cc1cccc(N(CC(O)CON=C2c3ccccc3-c3ccccc32)S(C)(=O)=O)c1 (centres undefined)	CYP2C19 inh 98, CYP2C9 inh 99
CC(NC(=O)COC(=O)c1ccccc1Nc1ccccc1)c1ccccc1 (centres undefined)	none (no result: CYP2C19 inh, CYP2C9 inh, CYP2C9 act, CYP2C19 act)
COc1cccc(OC)c1C(=O)OCC(=O)Nc1ccc(OC(F)(F)F)cc1	CYP2C19 inh 75.3, CYP2C9 inh 98.8
COc1ccc(-c2nnn(CC(=O)N(C3CCCCC3)C(C)C(=O)NC3CCCC3)n2)cc1OC (centres undefined)	CYP2C19 inh 83, CYP2C9 inh 68
COc1ccccc1NS(=O)(=O)c1cc(C(=O)NCc2ccco2)ccc1C	CYP2C19 inh 61
Cc1ccccc1C(O)c1ccccn1 (centres undefined)	none
Cc1nc2sc(C(c3ccccc3)N3CCN(C(=O)c4ccco4)CC3)c(O)n2n1 (centres undefined)	none (no result: CYP2C19 inh, CYP2C9 inh, CYP2C9 act, CYP2C19 act)
CN1C(=O)Cc2cc(S(=O)(=O)N3CCOCC3)ccc21	none
O=C(c1ccc(NS(=O)(=O)c2ccccc2)cc1)N1CCN(Cc2ccc3c(c2)OCO3)CC1	CYP2C9 inh 94
Cc1cccc(/C=N/NC(=O)C2CCCNC2=O)c1 (centres undefined)	none (no result: CYP2C19 inh, CYP2C9 inh, CYP2C9 act, CYP2C19 act)
CCOC(=O)C1=C(C)OC(N)=C(C(=O)OCC)C1c1ccncc1 (centres undefined)	CYP2C19 inh 93, CYP2C9 inh 99
Cc1c(O)c(CN2CCCCC2)cc2c3c(c(=O)oc12)CCC3	CYP2C9 inh 69.5
CCc1ccc(-c2nc(CSCC(=O)NCCCN3CCCC3=O)c(C)o2)cc1	CYP2C9 inh 88
Cc1ccccc1NC(=O)c1ccc(S(=O)(=O)C(F)F)cc1	none (no result: CYP2C19 inh, CYP2C9 inh, CYP2C9 act, CYP2C19 act)
O=C(CSc1ncnc2c1oc1ccccc12)Nc1ccccc1C(F)(F)F	CYP2C9 inh 84.8
COc1ccc(Cc2nnc(-c3ccc(F)cc3)o2)cc1OC	none
CCOC(=O)c1cccc(Nc2nc(-c3cccnc3)nc3ccccc23)c1	CYP2C19 inh 74, CYP2C9 inh 88, Measles CPE 29
Cc1nc(NC(=O)c2ccccc2)sc1-c1csc(Nc2cccc(Cl)c2)n1	none
